This is one part of a sample in which hits are shown more often than they occur.
RMI-FANCM inh – disruptors of RMI1/RMI2 association with MM2 peptide – biochemical, fluorescence polarization, human, primary screen; RMI core complex (RMI1/RMI2) binding to FANCM MM2 peptide, human; RMI core complex with F-MM2 peptide; active compounds read low; FP signal (polarization) at 33 µM; 0.58% of 70,000 active; AID 1159607, 2016; in the data active = FP signal below about 40
Active calls of the source: *; ! = not active in a repeat.

SMILES	RMI-FANCM inh
O=C(Nc1ccc(-c2nc3cccnc3s2)cc1)c1ccco1	155
N#Cc1c(N)nc(SCC(=O)c2ccc(O)c(O)c2)c(C#N)c1-c1ccc(OCc2ccccc2)cc1	14*
CCc1cc(=O)[nH]c(SCC(=O)Nc2nnc(C)s2)n1	56
O=C(Nc1ccc(Br)cc1C(=O)O)c1cccnc1	107
COCC(=O)NCCOc1ccc2nnc(-c3ccccc3)n2n1	26*
CCCCCCCCCCCCCO	55
CC(C)C(=O)NNC(=O)c1ccc(=O)n(Cc2ccccc2)c1	60
CCN(CC)c1ccc(C=Nc2sc(C)c(C)c2C#N)cc1	68
CCCCCCCCCCCCCCCC[N+](C)(C)C	34*
CCN1CCN(CC(=O)Nc2ccc(C(=O)OC)cc2)C(=O)C1=O	60
CC(C)c1cc(=O)[nH]c(-n2nc(-c3cccs3)cc2NC(=O)/C=C\c2ccc3c(c2)OCO3)n1	26*
N#CCCSc1ccccc1NC(=O)c1ccc(Cl)s1	59
O=C(O)c1cccc2cccc(-c3cccc4cccc(C(=O)O)c34)c12	53
Oc1c(Cl)cc(Cl)cc1C=Nc1cccc2cccnc12	27*
COC(=O)c1ccc(C(=O)Nc2ccc3c(c2)nc(C)n3-c2ccccc2)cc1	68
N#C/C(=C\c1ccc([N+](=O)[O-])cc1)c1nc2ccccc2[nH]1	57
Cc1ccc(N2CCCS2(=O)=O)cc1NC(=O)C(=O)NCc1ccccc1Cl	72
COc1cc2nc3sc(Nc4ccc(Br)cc4)nn3c(=O)c2cc1OC	74
COC(=O)c1ccc(OCC(O)CN2CCN(CCN3C(=O)c4cccc5cccc(c45)C3=O)CC2)cc1 (stereo not drawn)	56
O=C(NC(=O)c1csc([N+](=O)[O-])c1)NN1CCOCC1	56
COc1ccc(-n2c(N)c(C(=O)NCc3ccccc3OC)sc2=S)c(OC)c1	87
COc1cc(/C=N\n2c(C)nc3c(ncn3-c3ccccc3)c2=O)cc(OC)c1OC	86
O=C(NCc1cccs1)c1cn(-c2cccc(Cl)c2)nn1	66
N#C/C(=C\c1ccc(C#N)cc1)c1nc2ccccc2s1	71
Cc1ccc(S(=O)(=O)N(C)C)cc1	56
SMILES	RMI-FANCM inh
Cc1cc2ncc(N=Nc3ccccc3)c(-c3ccc(Cl)cc3)n2n1	50
O=S(=O)(NCCOc1ccc2c(c1)OCO2)c1ccc(F)cc1	60
CC(=O)c1cccc(N2C(=O)c3cccc([N+](=O)[O-])c3C2=O)c1	29*
NC(=O)C[n+]1ccc2ccccc2c1	12*
O=C1c2ccccc2C(=O)c2c(Sc3cccc4c3C(=O)c3ccccc3C4=O)cccc21	60
Cc1ccc(NC(=O)N2CCCC(c3nnc(C)s3)C2)cc1 (stereo not drawn)	62
Cc1ccc(NC(=S)NC(C)(C)C)c([N+](=O)[O-])c1	50
CCOC(=O)c1cc(-c2ccc(N)cc2)oc1C	56
O=C1/C(=C/c2cccnc2)SC(=S)N1c1ccccc1F	61
O=C(Cc1csc(Nc2ccccc2)n1)Nc1ccc2c(c1)OCO2	64
Oc1c(Cl)cc(Cl)cc1/C=N\NCCc1ccccn1	45
COc1ccc(S(=O)(=O)NCC(c2ccc(N(C)C)cc2)N2CCc3ccccc3C2)cc1OC (stereo not drawn)	55
CN1c2ccccc2C(=O)/C(=N/Nc2ccccc2Cl)S1(=O)=O	-6*
Cc1ccc(N=C2NC(=O)/C(=C/c3cccnc3)S2)cc1	64
O=C(CCCn1nc(-c2cccs2)ccc1=O)Nc1nccs1	67
COc1cccc2sc(Nc3sc4c(c3C(N)=O)CCCC4)nc12	40
COc1ccc(S(=O)(=O)N2CCC(C(=O)N3CCNC(=O)C3(C)C)CC2)cc1	54
COc1ccc(OC)c(CCn2c(=S)[nH]c3c(oc4ccccc43)c2=O)c1	65
COc1ccc(-c2ccc(=O)n(CCCNC(=O)Cc3ccc(Cl)cc3)n2)cc1	66
COc1cccc2cc(C(=O)Nc3nnc(-c4cc(C)nn4C)o3)oc12	67
CCNc1nc(SCC(=O)NC(=O)Nc2ccccc2)nc2sc3c(c12)CCN(C)C3	33*!
N=C(N)c1ccc(N)cc1	55
COC(=O)c1sc(-c2ccccc2)cc1NC(=O)c1ccccc1I	61
C(=NCCc1ccccc1)c1ccccc1	49
NC(=O)Nc1ccc(F)cc1F	57
SMILES	RMI-FANCM inh
CCc1nnc(NC(=O)CCN2C(=O)/C(=C\c3ccco3)SC2=S)s1	65
O=[N+]([O-])c1ccc(C=Nc2ccc3c(c2)OCCO3)s1	49
O=C(CCS(=O)(=O)c1ccccc1)Nc1nnc(-c2ccc(Br)s2)o1	65
CC(=O)Nc1ccc(SCc2cccc(Cl)c2)nn1	65
COc1ccc(CCC(=O)Nc2cc(-c3ccco3)nn2-c2nc(C)c(C)c(=O)[nH]2)cc1	41
OC(c1nc2ccccc2[nH]1)C(O)c1nc2ccccc2[nH]1 (stereo not drawn)	54
O=C(Nc1nc(-c2cccs2)c(C(=O)C(F)(F)F)s1)c1cc(-c2ccccc2)nc2ccccc12	19*
COc1cc(C)c(C)cc1S(=O)(=O)NCC(c1ccc(N(C)C)cc1)N1CCc2ccccc21 (stereo not drawn)	19*
COc1ccc(Cl)cc1NC(=O)C(=S)NC1CCCCC1	67
O=C(NCC1CCN(C2CCCC2)CC1)c1c(F)cccc1F	73
O=S(=O)(CCCOc1ccc(F)cc1)N1CCCC1	62
COc1ccc(NC(=O)CSc2ccc(F)cc2)c([N+](=O)[O-])c1	9*
CC(=O)c1ccc(Cl)c(N=Cc2cc(Cl)cc(Cl)c2O)c1	34*
N#Cc1c(=O)[nH]c(O)c2c(=N)oc3ccc(Cl)cc3c12	10*
O=C(Cc1cc(=O)[nH]c(SCc2ccccc2F)n1)NCCCc1ccccc1	63
COc1ccc(Cl)cc1NC(=O)C(=O)N1CCN(Cc2ccc3c(c2)OCO3)CC1	51
NC(=O)c1cc(-c2ccccc2)sc1NC(=O)c1ccc2c(c1)OCO2	53
CS(=O)(=O)N1CCCC(C(=O)Nc2nc(-c3ccc(F)cc3)cs2)C1 (stereo not drawn)	66
CC(CCC(=O)N/N=C/c1c[nH]c2ccccc12)C1CCC2C3C(O)CC4CC(O)CCC4(C)C3CCC12C (stereo not drawn)	21*

Screening results: PubChem BioAssay, Small Molecule Screening Facility, UW Madison
